Assay results taken from PubChem BioAssay.
Active and inactive are the calls of the source.

Key:
Albumin (Bos taurus) = Albumin (Bos taurus) (UniProt P02769); test: compounds binding labelled BSA control protein – biochemical, small-molecule microarray, Alexa647 label, 635/667 nm fluorescence, artefact control for SMM control protein annotation, profiling panel (AID 1118); details: BSA-A647 binding, fluorescence 635 nm, higher = more signal;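 note: score merges 667 nm emission intensity and signal-to-noise per printed compound spot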
Albumin (Bos taurus), sequence (P02769 whole entry, looked up): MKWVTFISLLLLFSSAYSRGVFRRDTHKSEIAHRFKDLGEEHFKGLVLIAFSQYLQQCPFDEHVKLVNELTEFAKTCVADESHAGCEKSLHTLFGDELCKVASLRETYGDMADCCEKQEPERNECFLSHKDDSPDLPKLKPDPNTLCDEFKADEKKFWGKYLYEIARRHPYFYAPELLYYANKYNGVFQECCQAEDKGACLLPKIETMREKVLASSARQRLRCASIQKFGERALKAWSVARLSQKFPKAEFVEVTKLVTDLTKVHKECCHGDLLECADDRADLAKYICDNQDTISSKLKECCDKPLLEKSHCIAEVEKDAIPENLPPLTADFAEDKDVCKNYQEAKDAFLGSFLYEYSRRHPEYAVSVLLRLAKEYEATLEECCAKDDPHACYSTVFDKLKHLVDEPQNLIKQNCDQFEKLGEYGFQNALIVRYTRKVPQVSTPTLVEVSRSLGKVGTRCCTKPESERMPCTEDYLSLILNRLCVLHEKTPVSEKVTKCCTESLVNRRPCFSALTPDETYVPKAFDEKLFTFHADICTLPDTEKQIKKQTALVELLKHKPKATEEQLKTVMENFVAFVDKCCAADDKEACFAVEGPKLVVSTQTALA

[1] = probe aXIP binding to arrayed compounds – biochemical, NeuroSMM set, 635/667 nm fluorescence, primary screen (AID 1119); details: small-molecule microarray, higher = more signal, called active from +8 up or from −8 down;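 note: probe is the protein aXip251-270 applied at 1 µg/mL to compound-printed slides; binding of probe to printed compounds measured as 667 nm fluorescence plus signal to noise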
[2] = probe aNOTCH3 binding on compound microarray – biochemical, small-molecule microarray, 635/667 nm fluorescence, primary screen (AID 1120); details: higher = more signal;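 note: probe is a biotin-tagged antibody raised against NOTCH3 rather than NOTCH3 protein; score merges spot fluorescence near 667 nm with spot signal to noise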
[3] = probe aNOTCH2 binding on compound microarray – biochemical, small-molecule microarray, 635/667 nm fluorescence, primary screen (AID 1121); details: higher = more signal;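 note: score merges feature fluorescence read at 667 nm with its signal to noise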
[4] = target: Carbonic anhydrase 2 (Homo sapiens) (UniProt P00918); test: compounds binding carbonic anhydrase 2 – biochemical, small-molecule microarray, Alexa647-labelled CAII, profiling panel (AID 1122); details: CAII-A647 binding fluorescence, higher = more signal
[5] = COS7 lysate on small-molecule microarray, probe aHis, 635 nm (AID 1123); details: COS7 cell lysate, fluorescence, higher = more signal;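 note: z-score combines 667nm fluorescence intensity with signal-to-noise per printed compound spot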
[6] = probe aLAP1 signal on lysate-treated microarray – cell lysate, small-molecule microarray, COS7 lysate, primary screen (AID 1124); details: probe aLAP1, fluorescence, higher = more signal;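 note: lysate comes from COS7 cells expressing LAP1 and is applied at 0.3 µg/mL; score merges spot fluorescence near 667 nm with signal-to-noise over triplicate slides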
Sam68 (KHDRBS1) = test: compounds binding KHDRBS1 protein – biochemical, small-molecule microarray, 635 nm fluorescence, primary screen (AID 1125); details: higher = more signal;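 note: score merges 667 nm channel intensity with signal to noise over triplicate slides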
[7] = system: Chordin-like protein 2 (CHRDL2); test: compounds binding chordin-like 2 – biochemical, small-molecule microarray, 635 nm fluorescence, primary screen (AID 1126); details: fluorescence 635 nm, higher = more signal;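 note: printed compound slides probed with Chrdl2 protein at 4 µg/mL for 1 h at 4 C; score merges 667 nm emission intensity with signal to noise over three replicate slides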
[8] = target: Concanavalin-A (Canavalia ensiformis) (UniProt P02866); test: compounds binding concanavalin A lectin – biochemical, small-molecule microarray, Alexa647 label, 635 nm, artefact control for SMM control protein annotation, primary screen (AID 1127); details: ConA-A647 binding fluorescence, higher = more signal;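 note: z combines 667 nm emission intensity with signal-to-noise across three replicate slides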
Concanavalin-A (Canavalia ensiformis), sequence (P02866 whole entry, looked up): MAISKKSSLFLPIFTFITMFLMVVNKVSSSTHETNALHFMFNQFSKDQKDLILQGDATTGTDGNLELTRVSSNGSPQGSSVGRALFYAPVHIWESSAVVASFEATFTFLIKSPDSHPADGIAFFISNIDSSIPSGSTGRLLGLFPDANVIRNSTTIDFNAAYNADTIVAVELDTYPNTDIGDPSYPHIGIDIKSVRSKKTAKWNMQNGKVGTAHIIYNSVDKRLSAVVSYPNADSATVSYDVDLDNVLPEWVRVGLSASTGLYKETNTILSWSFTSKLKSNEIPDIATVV

Row | SMILES | composite z-score (Albumin (Bos taurus)) | composite Z-score [1] | composite z-score [2] | composite z-score [3] | composite z-score [4] | composite z-score [5] | composite z-score [6] | composite z-score (Sam68 (KHDRBS1)) | composite z-score [7] | composite z-score [8]
1 | COC(=O)c1ccc(C23CC2(C(NP(=O)(c2ccccc2)c2ccccc2)c2ccccc2)C3)cc1 (stereo not given) | 0.982 | 0.117 (inactive) | 0.325 | 0.359 | 0.819 | 2.8 | 1.02 | 0.921 | -1.12 | 0.484
2 | N[C@@H](Cc1ccccc1)Cn1cc(-c2ccccc2)nn1 | 0.656 | -0.254 (inactive) | 0.0879 | -0.053 | -0.062 | 0.281 | 0.954 | 0.406 | 0.53 | -0.109
3 | Cc1ccc(F)cc1S(=O)(=O)N[C@@H]1CCN(Cc2ccc(-c3ccccc3)cc2)C1 | 0.413 | -0.569 (inactive) | -0.126 | -0.0598 | 0.482 | 0.249 | 0.625 | 0.581 | 0.776 | -0.0888
4 | O=c1oc(-c2ccccc2)nc2cc(Br)ccc12 | -0.163 | -0.12 (inactive) | -0.0647 | -0.0984 | -0.0912 | 0.704 | 0.107 | 0.0872 | 0.875 | 0.666
5 | O=C1N(CCS(=O)(=O)c2ccccc2)Cc2ccccc2[C@H]2OC(c3ccc(OCCCO)cc3)=N[C@@]12CCS(=O)(=O)c1ccccc1 | -0.284 | 1.81 (inactive) | -0.0247 | -0.0586 | 0.524 | 2.64 | 0.708 | 1.3 | 0.242 | 1.22
6 | CC(C)(C)OC(=O)CC[C@@]1(C(=O)NCCN2CCOCC2)N=C(c2ccc(OCCCO)cc2)O[C@@H]1c1ccccc1 | 1.03 | -0.548 (inactive) | 0.209 | 0.0129 | 0.539 | 1.46 | 0.275 | 1.3 | -0.0233 | 1.17
7 | Cc1ccc(S[C@]2(C(=O)NCC(C)C)CC(=O)N(Cc3ccccc3Cl)[C@@H]2c2ccc(CO)cc2)cc1 | -0.968 | -0.12 (inactive) | -0.312 | -0.162 | 0.738 | 0.678 | -0.0092 | -0.897 | -0.796 | -1.88
8 | C=CCOC(=O)[C@@H]1[C@H]2C(=O)O[C@H](c3ccccc3)[C@H](c3ccccc3)N2[C@H](c2ccc(OCCOC(=O)[C@@H]3C[C@@H]4C(=O)N[C@@H](Cc5ccccc5)C(=O)N4[C@@H]3c3cccc(OCCO)c3)cc2)[C@@]12C(=O)Nc1ccc(I)cc12 | -0.912 | -0.292 (inactive) | -0.0328 | -0.0389 | 0.537 | 1.1 | 0.283 | 1.31 | 1.11 | 0.795
9 | C=CCN1C(=O)[C@]2(O[C@H](CCO)[C@@H]([Si](C)(C)c3ccc(OC)cc3)[C@@H]2C)c2cc(NC(=O)[C@H](C)O)ccc21 | 0.851 | 1.31 (inactive) | 0.0203 | -0.0666 | 0.56 | 1.39 | 0.371 | 1.31 | 0.174 | 1.01
10 | COc1ccc(CCNC(=O)[C@@]2(c3ccc([N+](=O)[O-])cc3)CC(=O)N(CC34CC5CC(CC(C5)C3)C4)[C@@H]2c2ccc(CO)cc2)cc1 | -0.191 | 0.22 (inactive) | 0.0494 | -0.0617 | 0.18 | 1.11 | -0.291 | 1.09 | 0.647 | 1.12
11 | C=CC[C@@]1(C(=O)NCC(O)CO)N=C(c2ccc(OCCCO)cc2)O[C@@H]1c1ccccc1N=[N+]=[N-] (stereo not given in full) | 1.04 | 0.338 (inactive) | 0.266 | 0.0007 | 0.778 | 3.7 | 1.02 | 0.931 | -0.982 | 0.97
12 | CCOC(=O)C[C@H]1[C@H](OC(=O)c2ccc(-c3ccccc3)cc2)[C@@H](NC(=O)c2ccc(-c3ccccc3)cc2)c2cc(OCCCO)ccc2N1C(=O)Cc1ccc(OC)cc1 | 0.225 | -0.576 (inactive) | -0.0146 | -0.125 | -0.0968 | 0.589 | -0.002 | -0.316 | -0.15 | 0.363
13 | CCOC(=O)C[C@H]1[C@H](OC(=O)c2ccccc2-c2ccccc2)[C@@H](NC(=O)Cc2ccc(OC)cc2)c2cc(OCCCO)ccc2N1C(=O)c1ccccc1 | 0.176 | 0.0843 (inactive) | -0.113 | -0.155 | -0.0951 | 0.157 | -0.0152 | -0.0445 | 0.0492 | -0.393
14 | Cc1ccccc1C(O)C1C=CC2C(=O)N(C)C(=O)C2N1N1CCCCC1 (stereo not given) | 0.992 | -0.118 (inactive) | 0.36 | 0.21 | 0.793 | 2.92 | 0.996 | 1.32 | 0.642 | 1.09
15 | COc1ccc(CCNC(=O)[C@@]2(Sc3ccc(C)cc3)CC(=O)N(Cc3ccccc3Cl)[C@@H]2c2ccc(CO)cc2I)cc1 | 0.331 | -0.0194 (inactive) | -0.177 | -0.0814 | 0.76 | 1.71 | 1.18 | 0.361 | 0.0024 | -0.233
16 | C=CCC(OC(C)=O)[C@@H]1[C@@H](N(Cc2ccc(-c3cccc(C(F)(F)F)c3)o2)C(=O)c2ccc(C)cc2)c2cc(OCCCO)ccc2N1C(=O)c1ccc(-c2ccccc2)cc1 (stereo not given in full) | -0.405 | 0.244 (inactive) | 0.0026 | -0.115 | 0.376 | -0.0056 | -0.0012 | -0.597 | 0.031 | 0.854
